Compound activity: PubChem, Buhrlage Lab, Dana-Farber Cancer Institute and Novartis Institutes for BioMedical Research (Cambridge, Mass)
A selection: hits, their analogues and other compounds. The true share with any hit is near 13%.
USP30 block = inhibitors of human USP30 deubiquitinase. AID 1645860. inhibition, % at 25 µM. 47,000 compounds, 5.3% hits. purified USP30, Ub-rhodamine cleavage fluorescence. Q70CQ3
USP28 inh = human USP28 deubiquitinase inhibition; purified USP28, Ub-rhodamine cleavage fluorescence, 30 min; inhibition, % at 25 µM; 47,000 compounds, 3% hits; AID 1645857
USP17 inh = inhibitors of human USP17 deubiquitinase; A8MUK1; purified USP17, Ub-rhodamine cleavage fluorescence, 3 h; inhibition, % at 50 µM; 47,000 compounds, 6.5% hits
USP8 inh = human USP8 deubiquitinase inhibition; P40818; purified USP8, Ub-rhodamine cleavage fluorescence, 30 min; inhibition, % at 20 µM; 47,000 compounds, 4.2% hits
USP7 inh = human USP7 deubiquitinase inhibition; Q93009; AID 1645854; 47,000 compounds, 0.3% hits; purified USP7, Ub-rhodamine cleavage fluorescence; inhibition, % at 20 µM
USP10 block = human USP10 deubiquitinase inhibition; AID 1645856; inhibition, % at 20 µM; purified USP10, Ub-rhodamine fluorescence, 60 min; Q14694; 47,000 compounds, 1.1% hits
Numbers stand for hits. No stated cut-off is given here; in the data, active means inhibition above about 30%; inactive means the rest.

Results for CC(C)c1ccc(NC(=O)COc2nncc3ccccc23)cc1 ?
USP30 block: 33.2; USP28 inh: inactive; USP17 inh: inactive; USP8 inh: inactive; USP7 inh: inactive; USP10 block: inactive

What do the screens show for `CCn1cc2c(n1)c(=O)n(Cc1ccccc1)c(=O)n2CC(=O)Nc1ccc(OC)cc1`?
USP30 block: 39.0; USP28 inh: inactive; USP17 inh: 80.4; USP8 inh: 68.3; USP7 inh: inactive; USP10 block: 47.0

What do the screens show for `O=C(Nc1cccc([N+](=O)[O-])c1)Nc1ccc2snnc2c1`?
USP30 block: inactive; USP28 inh: inactive; USP17 inh: inactive; USP8 inh: 95; USP7 inh: 84; USP10 block: 56

How did Cc1cccc(CNC(=O)c2cnc3sc4c(n3c2=O)CCCC4)c1 do in these assays?
USP30 block: 37; USP28 inh: inactive; USP17 inh: inactive; USP8 inh: inactive; USP7 inh: inactive; USP10 block: inactive

What do the screens show for `O=C(Nc1ccc2c(c1)OCO2)c1ccc2ccccc2n1`?
USP30 block: inactive; USP28 inh: inactive; USP17 inh: inactive; USP8 inh: inactive; USP7 inh: inactive; USP10 block: inactive

Results for O=C(NCc1cccc(Cl)c1)c1ccc2c(c1)SC1=NS(=O)(=O)CCN12 ?
USP30 block: inactive; USP28 inh: inactive; USP17 inh: inactive; USP8 inh: inactive; USP7 inh: inactive; USP10 block: inactive

How did NC(=O)c1ccc(NC(=O)Cc2cc(-c3ccc(F)cc3)on2)cc1 do in these assays?
USP30 block: inactive; USP28 inh: inactive; USP17 inh: 39.1; USP8 inh: inactive; USP7 inh: inactive; USP10 block: inactive

What do the screens show for `Cc1c(CC(=O)NCC(C)C)c(=O)oc2cc3c(cc12)CCC1(CCCCC1)O3`?
USP30 block: inactive; USP28 inh: inactive; USP17 inh: 35.7; USP8 inh: inactive; USP7 inh: inactive; USP10 block: inactive

How did CCc1ccc(NC(=O)N2CCCC(CN3CCc4ccccc4C3)C2)cc1 (centres undefined) do in these assays?
USP30 block: inactive; USP28 inh: inactive; USP17 inh: inactive; USP8 inh: inactive; USP7 inh: inactive; USP10 block: inactive

How did COc1cc2c(cc1OC)-c1cc(Nc3ccc(CN4CCCCC4)cc3)nc(=O)n1CC2 do in these assays?
USP30 block: inactive; USP28 inh: inactive; USP17 inh: inactive; USP8 inh: inactive; USP7 inh: inactive; USP10 block: inactive

How did Cc1ccc(NC(=O)C2CCCC2)cc1S(=O)(=O)N1CCOCC1 do in these assays?
USP30 block: inactive; USP28 inh: inactive; USP17 inh: inactive; USP8 inh: inactive; USP7 inh: inactive; USP10 block: inactive

How did CCC(C)NC(=O)c1c(O)c2cccc3c2n(c1=O)CC3 (centres undefined) do in these assays?
USP30 block: inactive; USP28 inh: inactive; USP17 inh: inactive; USP8 inh: 53.2; USP7 inh: inactive; USP10 block: inactive

How did O=C(c1n[nH]c2c1CCCC2)N1CCC(Nc2cccnc2)C1 (centres undefined) do in these assays?
USP30 block: inactive; USP28 inh: inactive; USP8 inh: inactive; USP7 inh: inactive; USP10 block: inactive

How did O=C(Nc1ccccc1)c1nc(-c2cn(-c3ccccc3)nn2)no1 do in these assays?
USP30 block: 41; USP28 inh: inactive; USP17 inh: inactive; USP8 inh: inactive; USP7 inh: inactive; USP10 block: inactive

What do the screens show for `O=C(c1ccco1)[C@H]1C(c2ccc(Cl)cc2)=NO[C@]12C(=O)Nc1ccccc12`?
USP30 block: inactive; USP28 inh: inactive; USP17 inh: inactive; USP8 inh: inactive; USP7 inh: inactive; USP10 block: inactive

How did CCOC(=O)CSc1nc(Cc2ccccc2)nc2sc3c(c12)CC(C)(C)OC3 do in these assays?
USP30 block: inactive; USP28 inh: inactive; USP17 inh: inactive; USP8 inh: inactive; USP7 inh: inactive; USP10 block: inactive

What do the screens show for `O=C(NCc1ccc(Cl)cc1)NCc1cnn2ccccc12`?
USP30 block: 39.0; USP28 inh: inactive; USP17 inh: inactive; USP8 inh: inactive; USP7 inh: inactive; USP10 block: inactive

Results for O=C(c1cn(-c2cccc(F)c2)nn1)N1CCc2ccccc2C1 ?
USP30 block: inactive; USP28 inh: inactive; USP17 inh: 55.1; USP8 inh: inactive; USP7 inh: inactive; USP10 block: inactive

What do the screens show for `CC(=O)Nc1cccc(Nc2nc(C)nc3c2CCC3)c1`?
USP30 block: inactive; USP28 inh: inactive; USP17 inh: inactive; USP8 inh: inactive; USP7 inh: inactive; USP10 block: inactive

What do the screens show for `COc1ccc(C(CNC(=O)c2cc(=O)[nH]c3ccccc23)N2CCCC2)cc1` (centres undefined)?
USP30 block: inactive; USP28 inh: inactive; USP17 inh: inactive; USP8 inh: inactive; USP7 inh: inactive; USP10 block: inactive

Results for CN1C(=O)COc2ccc(C(=O)CN3C(=O)COc4ccc(Cl)cc43)cc21 ?
USP30 block: inactive; USP28 inh: inactive; USP17 inh: inactive; USP8 inh: inactive; USP7 inh: inactive; USP10 block: inactive

Results for Cc1cc(N2C(=O)c3oc4ccc(F)cc4c(=O)c3C2c2cccc(OCc3ccccc3Cl)c2)no1 (centres undefined) ?
USP30 block: inactive; USP28 inh: inactive; USP17 inh: inactive; USP8 inh: 31; USP7 inh: inactive; USP10 block: inactive

What do the screens show for `O=C(Nc1cccc(Cl)c1Oc1ccc(S(=O)(=O)N2CCOCC2)cc1)C(F)(F)F`?
USP30 block: inactive; USP28 inh: inactive; USP17 inh: inactive; USP8 inh: inactive; USP7 inh: inactive; USP10 block: inactive

How did COc1ccc(C(=O)NCCS(=O)(=O)N2CCN(c3ccccc3)CC2)c(OC)c1 do in these assays?
USP30 block: inactive; USP28 inh: inactive; USP17 inh: inactive; USP8 inh: inactive; USP7 inh: inactive; USP10 block: inactive

Results for COC(=O)c1ccc(Cn2nnc3c(=O)[nH]c(C4CCCN(S(=O)(=O)c5ccc(C)cc5)C4)nc32)cc1 (centres undefined) ?
USP30 block: 36; USP28 inh: 32; USP17 inh: inactive; USP8 inh: inactive; USP7 inh: inactive; USP10 block: 41

What do the screens show for `Cn1c(N)c(S(=O)(=O)N2CCCCC2c2cccnc2)c(=O)n(C)c1=O` (centres undefined)?
USP30 block: inactive; USP28 inh: inactive; USP17 inh: inactive; USP8 inh: inactive; USP7 inh: inactive; USP10 block: inactive

Results for COc1ccc(Nc2nc(N3CCCC3)nc3c2cnn3C)cc1 ?
USP30 block: 39; USP28 inh: inactive; USP17 inh: 49; USP8 inh: inactive; USP7 inh: inactive; USP10 block: inactive

How did CS(=O)(=O)N1C[C@H](OCc2ccccn2)[C@H]2COC[C@H]21 do in these assays?
USP30 block: inactive; USP28 inh: inactive; USP17 inh: inactive; USP8 inh: inactive; USP7 inh: inactive; USP10 block: inactive

Results for COc1ccc(CNc2ccc(-c3ccccc3)nn2)cc1 ?
USP30 block: inactive; USP28 inh: inactive; USP17 inh: 36.8; USP8 inh: inactive; USP7 inh: inactive; USP10 block: inactive
